From PubChem BioAssay AID2653 (National Center for Advancing Translational Sciences (NCATS), 2010)
Records with an inconclusive call do not appear. A number with no mark means an inactive call. Calls come from the whole dose curve; as a rule, active = well fitted curve in the direction sought with a large enough effect; inconclusive = small, poorly fitted or top-dose-only effect, or another doubt; inactive = no such curve, though single readings can be large or run the other way.

Test: Secondary Assay for Activators of Human Pyruvate Kinase M2 isoform - Cell Titer Glo Cytotoxicity for Probe SAR; note: % of control where 0% means no effect
Settings: HeLa viability, CellTiter-Glo ATP luminescence, 24 h; series mostly up to 58.2 µM; activity change, negative = cytotoxicity: at the top concentration
Description: NIH Chemical Genomics Center [NCGC]
Matthew G. Vander Heiden, M.D., Ph.D. [Harvard Medical School, 77 Avenue Louis Pasteur, Boston, MA 02115]
We have identified a series of activators of the M2 isoform of human pyruvate kinase. The assay described here examines the cytotoxicity of these compounds by measuring the total ATP content of Hela cells after 24 hrs of exposure to compound.
500 Hela cells/ 4ul in media (DMEM with high glucose, 10% FBS, 1x Pen Strep, 1x NEAA) were dispensed into a white solid 1536-microwell plate with a Thermo Multidrop. The plates were incubated at 37 degrees Celsius for 24 hours. The cells were then treated with compounds using the Kalypsys pin tool, delivering 23 nl of test compounds and the control doxorubicin. The plates were then incubated for an additional 24 hours at 37 degrees C after which 4 ul of Promega Cell-Titer Glo was dispensed using the Thermo Multidrop. The plates were incubated at room temperature for 10 min before reading luminescence on the Perkin Elmer ViewLux with images collected with 2x binning and a 5 sec exposure time.

SMILES	activity change, negative = cytotoxicity
Cc1ccc(NS(=O)(=O)c2cc3c(cc2N2CCCCC2)NC(=O)CC3)cc1C	-17.1%
O=C1CCc2cc(S(=O)(=O)Nc3ccc4c(c3)CCC4)ccc2N1	-21.2%
O=C1c2ccccc2C(=O)N1c1cccc(=O)[nH]1	1.18%
CC(=O)Nc1cccc(S(=O)(=O)Nc2ccc(C)c(C)c2)c1	1.12%
Cc1cc(N2C(=O)c3ccccc3C2=O)no1	-24%
Cc1ccc(NS(=O)(=O)c2ccc(Cl)cc2)cc1C	-4.87%
Cc1ccc(NS(=O)(=O)c2ccc3ccccc3c2)cc1C	-4.57%
Cc1ccc(Nc2c(-c3ccc(C)s3)nc3cccc(C)n23)cc1	-7.47%
Cc1cc(NS(=O)(=O)c2ccc3c(c2)CCC(=O)N3)ccc1Cl	-4.72%
CNc1cccc(S(=O)(=O)N2CCCN(S(=O)(=O)c3ccc4c(c3)OCCO4)CC2)c1	-19.6%
Cc1ccc(NS(=O)(=O)c2ccc(-c3ccccc3)cc2)cc1C	1.34%
CN(C)c1cccc(S(=O)(=O)N2CCCN(S(=O)(=O)c3ccc4c(c3)OCCO4)CC2)c1	-21.2%
Cc1ccc(N[S+](=O)([O-])c2cc3c(cc2CCc2ccccc2)NC(=O)CO3)cc1C	-10.3%
O=C1c2ccccc2C(=O)N1c1ccncc1	-39.8%
COc1ccccc1OC1=NS(=O)(=O)c2ccccc21	7.83%
COc1ccc(NS(=O)(=O)c2ccc3c(c2)CCC(=O)N3)cc1	-24.1%
O=S1(=O)N=C(Oc2cccc(Cl)c2)c2ccccc21	-7.68%
Cc1ccc(NS(=O)(=O)c2ccc3c(ccn3C)c2)cc1C	-14.2%
COc1ccc(N2C(=O)c3ccccc3C2=O)cc1	0.623%
CN(C)c1cccc(S(=O)(=O)N2CCN(S(=O)(=O)c3ccc4c(c3)OCCO4)CC2)c1	-1.98%

SMILES	activity change, negative = cytotoxicity
Cc1ccc(-c2nc3ccccn3c2Nc2ccccc2C)o1	-15.4%
Cc1nc(-c2ccc(S(=O)(=O)Nc3ccc(C)c(C)c3)s2)cs1	-17.5%
Cc1ccccc1Nc1c(-c2ccccc2)nc2cccc(C)n12	-16.5%
O=C1CCc2cc(S(=O)(=O)Nc3ccc(F)c(Cl)c3)ccc2N1	-9.53%
CSc1cc2c(s1)c1cnn(Cc3cccc(N)c3)c(=O)c1n2C	-21.7%
O=C1CCc2cc(S(=O)(=O)Nc3ccc(F)cc3)ccc2N1	-16.1%
Cc1ccc(NS(=O)(=O)c2cc3c(cc2Cl)NC(=O)CO3)cc1C	-9.17%
Cc1ccc(NS(=O)(=O)c2ccc(F)cc2)cc1C	0.61%
O=C1c2ccccc2C(=O)N1c1cnc2ccccc2c1	0.801%
O=C1CCc2cc(S(=O)(=O)Nc3ccc(Cl)cc3)ccc2N1	-8.11%
CNc1cccc(S(=O)(=O)N2CCN(S(=O)(=O)c3ccc4c(c3)OCCO4)CC2)c1	-2.61%
Cc1ccn2c(NCc3ccco3)c(-c3ccccc3)nc2c1	-7.39%
O=C1NS(=O)(=O)c2ccccc21	-2.53%
Cc1ccc(NS(=O)(=O)c2ccc3c(c2)CCC(=O)N3)cc1C	-10.7%
O=C1c2ccccc2C(=O)N1c1cccc(O)c1	-3.73%
Cc1ccc(NS(=O)(=O)c2ccc3c(c2)N(C)CCO3)cc1C	-7.1%
Cc1ccc(NS(=O)(=O)c2ccc3[nH]c(=O)[nH]c3c2)cc1C	-4.73%
O=C1c2ccccc2C(=O)N1c1ccc2ccccc2n1	-23.5%
Cc1ccc2nc(-c3ccc(C)o3)c(Nc3ccc(Cl)cc3)n2c1	-21.4%
O=C1c2ccccc2C(=O)N1c1cccc(Cl)c1	-21.7%
